The assay relates to VDR:RXRa (NR concentration 270 nM, RXRa partner concentration 90 nM). In words: PBM binding z-score (relative to random genomic background probes); higher = stronger binding; sequences stand for … in GC…GCGATTGACAGCGTAGAATGAAGG
The protocol:
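Protein-binding microarray (Agilent 4x180K custom design, double-stranded 60-nt probes: 5' GC cap, 34-nt variable region, 24-nt constant primer region; full probe sequence given). Purified or IVT nuclear receptor:RXRα heterodimers (3:1 NR:RXRα, mostly 270:90 nM) or homodimers were incubated for 1 h in PBS with 2% milk and no ligand, then detected with Alexa488 antibodies. Fluorescence from o1-orientation probes (~5 replicates averaged) was converted to z-scores against 500 random hg19 background probes. Variable regions are seed direct-repeat (DR0–DR5) sites, all their single-nucleotide variants and half-site ablations.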
TCTGCTAGGTCAACGATTGTCAGCTAATCTGCTA came in with a PBM binding z-score of 0.993. In the case of AGTCAAAGTTCAGGACGAGGTAACGTAAAGCACG it was 2.85. In the case of ATCTCTAGGTAAAGTTCACTGAAAGATCGATAGA it was 2.89. Then CGAACGAGGGCATTAGTTGATAGCAAATGCCGAT, with 0.658.

CCTTACGGGGCACTGACAGGTTATAGCATTTGGA returned a PBM binding z-score of -0.341. The sequence TCAGACAGGTGGAGGTAACTCAGGTACGCAGTCG showed a PBM binding z-score of 0.574. In the case of CCAGACAGGTGAAAGGTAACTAAGTCTGGTACGC it was 0.397; in that of AGTACAGGGTCATCGTAGGCCAGAGTACGCACAG, 5.08; in that of CCAGACGGGTGAGAAGGTAACTCAGCCTCGATTA, -0.516. In the case of GGAACGAGGGCAAAGTTGATCGCATCTGTCGACG it was 1.1; in that of TCTGCTAGGTCAGCTGGTCAGCTAACGAGCTGCC, 0.12. Sequence CCTAGTAGGCCAGGGTCACTCAAGCATTTCGCTT yielded a PBM binding z-score of 2.7. As to CAAACTAAGTCACCGGAAGGTCAAAGTCCGCATG, the PBM binding z-score is 3.59. Then CAAACTAGCTCAAAGGTCAAAGTCGAGCCAACCA, with 4.72; and TCATATAGGTAAATGGTAGGTGAAAGTCCGATCT, with 1.16.

Consider TCTAGTTGGTCACGGAGGTCACCCACGACGGGTA, for which the PBM binding z-score was found to be 5.63. Then CTCGAAGGGTCGTGCTCAGGTGAGTATACCAAAC, with 1.59.

As for CCGACTGGGGGAAAGGTTACCATACTCAGTACGA, the PBM binding z-score was found to be 1.79. Then GCTAGCAGGCCATTTGGGACACTCAATGACGGGC, with -0.447; and AATACAGGGTCATCGTCGGCCAGAGTACGCACAG, with 5; and GCTAGCACGCCATTTGGGTCACTCAATGACGGGC, with -0.0776. On to GGAACGAGGGCATTCGAGTTGGTAGCATGGCGAT, for which the PBM binding z-score is 2.35.

For TATAGCAGGCCAGAGGGTCACTCAAGAGGTACGG, the PBM binding z-score turned out to be 1.58.

Regarding GGTACGAGGGCAAGTTGATAGCAGAGTTTGATGG, the PBM binding z-score was 1.11. Then ATCGAGAGGTCGAGGTGAGTATAGAGAAAGGGAA, with 2.41.

In turn, AGTCAAAGTTCAGGACGAAGTAACGTAAAGCACG had a PBM binding z-score of 2. Then CCTCGGAGGACAGAAGGTCAGAGCCGTCCGCTTT, with 0.934; and TCTGCTAGGTCAATGATGGTCAGCTAATCTGCTA, with 1.32; and CAAACTAGGTCACGATAGGTCAAAGTCGAATGAC, with 5.51. In the case of ATACCAAGGTGAGCGTGAGGTCGTTGATACTAAC it was 3.32. In the case of GTACCACGGTGAATAGGTCGTTGATGAGTAGGCG it was -0.0883; in that of CGAACTAGGTCATCCATGACAGTGAATACATTGA, 2.45; in that of ATCTCTAGGTAAGAAGTTCAGTGAAAGAGAGGAC, 0.919.

Sequence ATCGCAAGGTCGTGAGGTGAGTATACAGAAAGGC yielded a PBM binding z-score of 2.33. Then TTACCAAGGTGAAGGTCCTTGATCCCTCTGTAGA, with 0.388; and AATACAGGGTCCCTAGGCCAGAGTAGGTACGAAT, with -0.389; and CCTATTAGTTAACCATAAGGGCAACCGAAGCTCG, with 0.653. Then AATACAGGGTCACTAGGCCAGAATAGGTACGAAT, with 4.2; and CCTACTAGGCCATTCAGAGGTCATTGATCATATG, with 4.33; and ACTTACGGGTCAACAAGGTTATAGCACGCGTATA, with 7.08.

The record behind these values is the supplement of paper PMC6555819.
